Experimental data as given in PubChem BioAssay (NCI).
“And” between values parts separate entries of the source, which are not always exact repeats. Equal values may be shown once. Compounds without any hit were thinned out: in the full panel of roughly 83,000, 20% have a hit.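 Growth was measured after 48 h exposure to one concentration of compound in 96-well plates. Values under 10 count as active.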 Values without a mark were called inactive. The source made the active and inactive calls.

Each compound was assayed on HCT-15 colon (assay: NCI-60 one-dose screen, 48 h (100 = growth as untreated, 0 = no growth, -100 = all killed)). Settings: 10 µM unless noted.

| Compound | growth |
| --- | --- |
| O=C(NNc1ccccc1)c1ccccc1 | 47.7% and 40.7% |
| CCOc1ccc(N2C(N)=NC(N)=NC2(C)C)cc1 | 99.9% |
| O=C1c2cc3c(cc2-c2c1c1ccc(Cl)cc1c(=O)n2CCCn1ccnc1)OCO3 | 7.3% (active) |

What follows are compounds tested on HT29 colon in the same assay as above. Settings: 10 µM unless noted.

| Compound | growth |
| --- | --- |
| Cc1ccc(C(=O)Nc2ccc(CN3CCN(C)CC3)c(C(F)(F)F)c2)cc1C#Cc1cnc(N)cc1C#N | -65.1% (active) |
| COc1cc(/C=C(/c2ccccc2)[N+](=O)[O-])c(OC)c2c1OCO2 | 1.28% (active) |
| C[C@@H]1CC[C@@H]2[C@@H]1[C@H](OC(=O)/C=C/c1ccccc1)[C@]1(c3ccccc3)C[C@@H](NC(=O)CO)[C@@]2(C)O1 | 109% |
| Nc1ccc(-c2nc3ccc4[nH]ncc4c3c3c2CCCC3)cc1F | 28% |
| C=C1CCC2C3(C)COC(c4ccc(NC(C)=O)cc4)OC3CCC2(C)C1C/C=C1/C(=O)OCC1O (centres undefined) | 52.2% |
| Cc1c(C(C)(C)O)cn2ncnc(Oc3ccc(NC(=O)Nc4ccc(Cl)c(C(F)(F)F)c4)cc3)c12 | 34.6% |
| Cc1ccccc1SSc1ccccc1C | 23.6% |
| O=C(CC1(O)C(=O)Nc2ccc(Br)cc21)c1ccc(Cl)cc1 (centres undefined) | 97.8% |
| O/N=C(/c1ccccc1)c1ccc2c3c(cccc13)CC2 | 97.5% and 86.4% |
| Cc1ccc(/C=C2\COc3ccc(O)c(O)c3C2=O)cc1 | 12.9% |
| CC1(Cc2ccccc2)CC2=C(C(=O)O1)C(c1ccccc1)NC(=O)N2 (centres undefined) | 96.8% |
